Experimental data published in PubChem BioAssay (NCATS).
Results filed as inconclusive are left out. Entries that show only a call come without a potency. A number with no mark means an inactive call. The source made the active and inactive calls. Calls follow the shape of the dose curve; as a rule, active = well fitted curve in the direction sought with a large enough effect; inconclusive = small, poorly fitted or top-dose-only effect, or another doubt; inactive = no such curve, though single readings can be large; an effect the other way counts as inactive or inconclusive.

Columns and labels:
[1] = molecular target: Rap guanine nucleotide exchange factor 3 (Homo sapiens) (UniProt O95398); test: Confirmatory qHTS for agonist of cAMP-regulated guanine nucleotide exchange factor 3 (EPAC1) (AID 1645881);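 also: EPAC1 catalysed release of BODIPY-GDP from Rap1B seen as fluorescence loss; nearly all actives have a fitted effect of over 75% in size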
Chain of Rap guanine nucleotide exchange factor 3 (Homo sapiens) (O95398 whole entry, looked up): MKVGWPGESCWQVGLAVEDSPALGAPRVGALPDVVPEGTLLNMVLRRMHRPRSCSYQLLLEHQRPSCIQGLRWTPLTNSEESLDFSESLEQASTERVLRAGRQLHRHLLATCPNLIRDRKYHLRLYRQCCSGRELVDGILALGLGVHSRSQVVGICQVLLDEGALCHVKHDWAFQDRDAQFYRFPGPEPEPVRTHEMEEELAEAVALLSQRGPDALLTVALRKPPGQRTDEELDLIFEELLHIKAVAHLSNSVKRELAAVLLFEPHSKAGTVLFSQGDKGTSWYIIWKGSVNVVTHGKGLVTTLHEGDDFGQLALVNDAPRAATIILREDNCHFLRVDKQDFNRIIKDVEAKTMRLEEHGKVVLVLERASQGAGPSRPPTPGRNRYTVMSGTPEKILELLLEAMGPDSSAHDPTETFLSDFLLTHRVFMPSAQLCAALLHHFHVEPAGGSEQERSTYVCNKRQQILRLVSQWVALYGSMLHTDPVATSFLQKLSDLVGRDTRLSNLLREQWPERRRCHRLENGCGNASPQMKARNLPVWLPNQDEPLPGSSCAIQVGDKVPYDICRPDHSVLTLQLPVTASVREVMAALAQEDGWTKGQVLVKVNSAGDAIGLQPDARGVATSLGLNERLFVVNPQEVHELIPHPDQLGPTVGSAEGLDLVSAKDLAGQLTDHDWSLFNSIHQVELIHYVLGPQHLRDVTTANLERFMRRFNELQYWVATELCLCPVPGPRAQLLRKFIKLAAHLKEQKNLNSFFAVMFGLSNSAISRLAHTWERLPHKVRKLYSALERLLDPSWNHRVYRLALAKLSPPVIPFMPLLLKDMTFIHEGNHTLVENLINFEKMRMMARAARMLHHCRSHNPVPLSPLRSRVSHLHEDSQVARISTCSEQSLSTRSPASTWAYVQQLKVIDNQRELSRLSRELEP

[2] = molecular target: Rap guanine nucleotide exchange factor 4 (Homo sapiens) (UniProt Q8WZA2); test: Confirmatory qHTS for agonist of cAMP-regulated guanine nucleotide exchange factor 4 (EPAC2) (AID 1645884);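 also: nucleotide exchange releases bodipy-GDP from Rap1 and this lowers its fluorescence; nearly all actives have a fitted effect of over 65% in size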
Chain of Rap guanine nucleotide exchange factor 4 (Homo sapiens) (Q8WZA2 whole entry, looked up): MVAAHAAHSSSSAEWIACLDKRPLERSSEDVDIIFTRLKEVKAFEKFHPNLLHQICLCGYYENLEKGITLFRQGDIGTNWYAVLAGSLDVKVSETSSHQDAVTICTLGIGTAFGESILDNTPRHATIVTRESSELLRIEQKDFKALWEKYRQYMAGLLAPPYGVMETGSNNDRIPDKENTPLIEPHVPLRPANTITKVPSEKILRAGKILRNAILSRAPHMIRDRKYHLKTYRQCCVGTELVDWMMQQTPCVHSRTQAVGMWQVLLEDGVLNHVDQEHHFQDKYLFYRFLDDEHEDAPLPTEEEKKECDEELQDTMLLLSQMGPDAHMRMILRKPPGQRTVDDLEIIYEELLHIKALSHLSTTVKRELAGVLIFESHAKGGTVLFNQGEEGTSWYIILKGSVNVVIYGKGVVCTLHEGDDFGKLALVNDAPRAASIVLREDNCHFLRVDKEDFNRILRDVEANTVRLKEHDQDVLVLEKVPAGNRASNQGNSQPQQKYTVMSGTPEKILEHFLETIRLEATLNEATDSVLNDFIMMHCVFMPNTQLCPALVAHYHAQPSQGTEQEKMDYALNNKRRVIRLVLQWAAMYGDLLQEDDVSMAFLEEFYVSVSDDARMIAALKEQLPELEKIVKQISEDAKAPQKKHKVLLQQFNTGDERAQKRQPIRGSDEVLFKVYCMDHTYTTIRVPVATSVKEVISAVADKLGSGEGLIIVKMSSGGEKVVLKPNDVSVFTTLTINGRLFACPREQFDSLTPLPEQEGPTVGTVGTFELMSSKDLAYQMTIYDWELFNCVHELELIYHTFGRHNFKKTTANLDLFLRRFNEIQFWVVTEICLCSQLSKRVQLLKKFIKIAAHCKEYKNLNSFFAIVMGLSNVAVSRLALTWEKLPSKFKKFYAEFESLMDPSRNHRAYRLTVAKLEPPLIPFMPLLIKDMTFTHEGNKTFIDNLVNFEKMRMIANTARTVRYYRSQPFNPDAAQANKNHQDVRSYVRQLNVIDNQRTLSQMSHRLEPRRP

[3] = molecular target: Rap guanine nucleotide exchange factor 4 (Homo sapiens) (UniProt Q8WZA2); test: Confirmatory qHTS for antagonist of cAMP-regulated guanine nucleotide exchange factor 4 (EPAC2) (AID 1645885); also: nearly all actives have a fitted effect of over 25% in size; also: potency is read from the fitted curve at half-maximal effect
[4] = molecular target: Rap guanine nucleotide exchange factor 3 (Homo sapiens) (UniProt O95398); test: Counterscreen qHTS for antagonist of cAMP-regulated guanine nucleotide exchange factor 3 (EPAC1) (AID 1645888);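 also: fluorescence loss as bound BODIPY-GDP is released from Rap1B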
Summary of the method: (§1)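 Rap1B–BODIPY-GDP (250 nM) with 50 uM GDP; compounds pin-transferred to 9.74 nM–152 uM final (activator) or from 7.32 nM upwards (inhibitor). Fluorescence Ex/Em 480/540 nm read at 5 and 30 min, then after adding cAMP or buffer, at room temperature.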

[5] = molecular target: Rap guanine nucleotide exchange factor 3 (Homo sapiens) (UniProt O95398); test: Counterscreen qHTS for agonist of cAMP-regulated guanine nucleotide exchange factor 3 (EPAC1) (AID 1645889); also: nearly all actives have a fitted effect of over 40% in size
Summary of the method: as §1

| Structure (SMILES) | Potency [1] | Potency [2] | Potency [3] | Potency [4] | Potency [5] | activation [2] | activity change, negative = inhibition [4] | activation [5] |
| --- | --- | --- | --- | --- | --- | --- | --- | --- |
| O=C(c1ccc(-c2nnc(Nc3cccc(Cl)c3)c3ccccc23)cc1)N1C[C@H]2C[C@H](C1)c1cccc(=O)n1C2 | inactive | inactive | inactive | inactive | inactive |  |  |  |
| CCC(=C(c1ccc(OC)cc1)c1ccc(OC)cc1)c1cn(CC(O)CN2CCN(C)CC2)c2ccccc12 (stereo not given) | inactive |  | inactive |  |  | 8.96% [at 17.1 µM, percent relative to cAMP agonist control] | -21.5% [at 30.8 µM] | 25.5% [at 30.8 µM] |
| Cc1nnc2ccc(-c3ccc(NC(=O)Cc4cccs4)cc3)nn12 | inactive |  | inactive |  |  | -1.11% [at 17.1 µM, percent relative to cAMP agonist control] | -8.86% [at 30.8 µM] | 9.02% [at 30.8 µM] |
| CCOC(=O)c1c(C)oc2nc(C)nc(N(CC(C)C)CC(C)C)c12 | inactive | inactive | inactive | inactive | inactive |  |  |  |
| N#CC1=C(N)Oc2cc(N)ccc2C1c1ccc(Cl)cc1 (stereo not given) | inactive | inactive | 47.8 µM (active) | inactive | inactive |  |  |  |
| Cc1cc(C2(c3ccc(O)c(C)c3)C(=O)N(C)c3ccc(Br)cc32)ccc1O | inactive |  | inactive |  |  | 5.15% [at 17.1 µM, percent relative to cAMP agonist control] | -4.41% [at 30.8 µM] | 17.4% [at 30.8 µM] |
| O=C(NNc1c2ccccc2nc2ccccc12)c1ccccc1O | inactive | inactive | inactive | inactive | inactive |  |  |  |
| N#CCC(=O)Nc1ccc(C(=O)OCC(=O)Nc2ccc3ccccc3c2)cc1 | inactive | inactive | inactive | inactive | inactive |  |  |  |
| COc1ccc(OC)c(C(=O)/C=C/c2ccccc2C(F)(F)F)c1 | inactive | inactive | inactive | inactive | inactive |  |  |  |
| CC(C)Cn1nc(NS(=O)(=O)c2cccc3nonc23)c2cc3ccccc3nc21 | inactive | inactive | inactive | inactive | inactive |  |  |  |
| CC1(C)C=Cc2cc(-c3coc4cc(O)cc(O)c4c3=O)cc(O)c2O1 | inactive | inactive | inactive | inactive | inactive |  |  |  |
| CCCCCCn1nc(C(=O)OCC(=O)c2c(N)n(C)c(=O)n(C)c2=O)c2ccccc2c1=O | inactive | inactive | inactive | inactive | inactive |  |  |  |
| CCCCn1c(N)c(N(CCC(C)C)C(=O)c2ccc(COc3ccccc3)o2)c(=O)[nH]c1=O | inactive |  | inactive |  |  | 1.71% [at 17.1 µM, percent relative to cAMP agonist control] | 1.42% [at 30.8 µM] | 7.33% [at 30.8 µM] |
| Cc1cc(Br)cc(Cl)c1OC(=O)c1ccncc1 | inactive | inactive | 37.9 µM (active) | inactive | inactive |  |  |  |
| O=C(c1ccc(O)c(Br)c1)c1cc(Br)ccc1O | inactive |  | inactive |  |  | 3.68% [at 17.1 µM, percent relative to cAMP agonist control] | -2.96% [at 30.8 µM] | 26.8% [at 30.8 µM] |
| O=C1NC(=O)/C(=C/c2ccc(-c3cc(C(=O)O)ccc3Cl)o2)S1 | inactive |  | inactive |  |  | 7.65% [at 17.1 µM, percent relative to cAMP agonist control] | 4.91% [at 30.8 µM] | 8.4% [at 30.8 µM] |
| O=C1NC[C@H](Cc2ccc(O)cc2)N(C[C@@H]2CCCN2C[C@H](Cc2ccc(O)cc2)N2C[C@H](Cc3ccccc3)N(CC3CCCCC3)C(=O)C2=O)C1=O | inactive |  | inactive |  |  | -4.51% [at 17.1 µM, percent relative to cAMP agonist control] | -13.5% [at 30.8 µM] | 17.8% [at 30.8 µM] |
| Cn1c(/N=C/c2c(O)ccc3ccccc23)nc2ccccc21 | inactive | inactive | inactive | inactive | inactive |  |  |  |
| COc1ccccc1NC(=O)CSc1sc2c(O)cc(=O)[nH]c2c1C#N | inactive |  | inactive |  |  | 3.66% [at 17.1 µM, percent relative to cAMP agonist control] | 0.384% [at 30.8 µM] | 12.5% [at 30.8 µM] |

| Structure (SMILES) | Potency [1] | Potency [2] | Potency [3] | Potency [4] | Potency [5] | activation [2] | activity change, negative = inhibition [4] | activation [5] |
| --- | --- | --- | --- | --- | --- | --- | --- | --- |
| O=C(N[C@H](Cc1ccc(Cl)cc1)C(=O)O)OCC1c2ccccc2-c2ccccc21 | inactive |  | inactive |  |  | -11.8% [at 17.1 µM, percent relative to cAMP agonist control] | -5.81% [at 30.8 µM] | 8.84% [at 30.8 µM] |
| COc1ccc(C2CC(=O)C3=C(C2)NC(C)=C(C#N)C3c2ccc(N(C)C)cc2)cc1 (stereo not given) | inactive |  | inactive |  |  | 6.82% [at 17.1 µM, percent relative to cAMP agonist control] | 0.0712% [at 30.8 µM] | 20% [at 30.8 µM] |
| Cc1cc2oc(=O)c(CC(=O)O)c(C)c2c2occ(-c3ccccc3)c12 | inactive | inactive | inactive | inactive | inactive |  |  |  |
| CCOC(=O)C1=C(C)N=c2sc(=Cc3cc(Cl)c(OCC(=O)O)c(Cl)c3)c(=O)n2C1c1cccc(OC)c1 (stereo not given) | inactive | inactive | inactive | inactive | inactive |  |  |  |
| CCCCN(C(=O)Cn1ncc(Cl)c(Cl)c1=O)c1c(N)n(CC(C)C)c(=O)[nH]c1=O | inactive |  | inactive |  |  | 3.26% [at 17.1 µM, percent relative to cAMP agonist control] | -8.9% [at 30.8 µM] | 16.5% [at 30.8 µM] |
| CCOCc1nnc(NC(=O)C2c3ccccc3Oc3ccccc32)s1 | inactive | inactive | 67.5 µM (active) | inactive | inactive |  |  |  |
| Cc1ccccc1NC(=O)CN1C(=O)N/C(=C\c2ccccc2OCc2ccc(C(=O)O)cc2)C1=O | inactive | inactive | 53.6 µM (active) | inactive | inactive |  |  |  |
| O=C(Nc1c2c(nc3ccccc13)CCCC2)c1ccccc1F | inactive |  | inactive |  |  | -3.93% [at 17.1 µM, percent relative to cAMP agonist control] | -18.6% [at 30.8 µM] | 12.9% [at 30.8 µM] |
| CCOC(=O)c1ccc2c(c1)C1C=CCC1C(C(=O)OCC)N2 (stereo not given) | inactive |  | inactive |  |  | 4.17% [at 17.1 µM, percent relative to cAMP agonist control] | -1.12% [at 30.8 µM] | 32.7% [at 30.8 µM] |
| Cc1nn(CCc2nn[nH]n2)c2nc(-c3ccc(Br)cc3)cc(C(F)(F)F)c12 | inactive | inactive | inactive | inactive | inactive |  |  |  |
| O=C(C1CC1)N1CCCC(c2ccc(Cl)cc2)=N1 | inactive |  | inactive |  |  | -19.8% [at 17.1 µM, percent relative to cAMP agonist control] | -19% [at 30.8 µM] | -0.772% [at 30.8 µM] |
| CCOC(=O)C(C(C)C)C(N)Cc1ccc(F)cc1 (stereo not given) | inactive | inactive | inactive | inactive | inactive |  |  |  |
| CC(C)(C)c1ccc(OCc2ccc(C(=O)N/N=C/c3ccc(O)c(O)c3)cc2)cc1 | inactive |  | inactive |  |  | -9.36% [at 17.1 µM, percent relative to cAMP agonist control] | -20.9% [at 30.8 µM] | 10.5% [at 30.8 µM] |
| OC(c1ccc(F)c(F)c1)c1nc(-c2csc3ccccc23)cs1 (stereo not given) | inactive |  | inactive |  |  | 3.04% [at 17.1 µM, percent relative to cAMP agonist control] | -0.286% [at 30.8 µM] | 2.58% [at 30.8 µM] |
| CN(C)c1ccc(C=C(C#N)C(=O)c2ccccc2)cc1Br | inactive | inactive | inactive | inactive | inactive |  |  |  |
| O=C(C=Cc1ccccc1)c1c[nH]c2ccccc2c1=O | inactive |  | inactive |  |  | 5.37% [at 17.1 µM, percent relative to cAMP agonist control] | -25.8% [at 30.8 µM] | 9.21% [at 30.8 µM] |
| O=C(COC(=O)c1ccc([N+](=O)[O-])s1)NCc1ccccc1 | inactive | inactive | inactive | inactive | inactive |  |  |  |
| Cc1ccccc1OCC(=O)Nc1ccccc1N1CCC(C)CC1 | inactive | inactive | 42.6 µM (active) | inactive | inactive |  |  |  |
| NS(=O)(=O)c1ccc(N/N=C/c2ccccc2C(=O)O)c([N+](=O)[O-])c1 | inactive | inactive | inactive | inactive | inactive |  |  |  |
